Experimental data from PMC11062922 (Nature Chemical Biology, 2023).
Where two headings read alike, the source gives them in different places.

How the values were obtained:
IRAK4 = conditions: read-out: apparent Kd, n = 1
LATS1 = conditions: read-out: apparent Kd, n = 1

## Lestaurtinib
IRAK4; compound concentrations:100 nM and 1000 nM (sheet 'Lestaurtinib' of Supplementary Table 1),run:Lestaurtinib_03252_R1,Plate:MR032
  potency estimated from few doses: 95.9 nM
IRAK4; compound concentrations:100 nM and 1000 nM (sheet 'Lestaurtinib' of Supplementary Table 1),run:Lestaurtinib_03260_R2,Plate:MR033
  potency estimated from few doses: 132 nM
IRAK4; compound concentrations:100 nM and 1000 nM (sheet 'Lestaurtinib' of Supplementary Table 1),run:Lestaurtinib_03260_R3,Plate:MR033
  potency estimated from few doses: 85.1 nM
LATS1; compound concentrations:100 nM and 1000 nM (sheet 'Lestaurtinib' of Supplementary Table 1),run:Lestaurtinib_02339_R1,Plate:MR001
  potency estimated from few doses: 27.8 nM
LATS1; compound concentrations:100 nM and 1000 nM (sheet 'Lestaurtinib' of Supplementary Table 1),run:Lestaurtinib_02339_R2,Plate:MR001
  potency estimated from few doses: 31.4 nM
LATS1; compound concentrations:100 nM and 1000 nM (sheet 'Lestaurtinib' of Supplementary Table 1),run:Lestaurtinib_02339_R3,Plate:MR001
  potency estimated from few doses: 37.3 nM
LATS1; compound concentrations:100 nM and 1000 nM (sheet 'Lestaurtinib' of Supplementary Table 1),run:Lestaurtinib_02364_R2,Plate:MR002
  potency estimated from few doses: 22.6 nM
LATS1; compound concentrations:100 nM and 1000 nM (sheet 'Lestaurtinib' of Supplementary Table 1),run:Lestaurtinib_02364_R3,Plate:MR002
  potency estimated from few doses: 44.1 nM
LATS1; compound concentrations:100 nM and 1000 nM (sheet 'Lestaurtinib' of Supplementary Table 1),run:Lestaurtinib_02367_R1,Plate:MR003
  potency estimated from few doses: 27.8 nM
LATS1; compound concentrations:100 nM and 1000 nM (sheet 'Lestaurtinib' of Supplementary Table 1),run:Lestaurtinib_02367_R2,Plate:MR003
  potency estimated from few doses: 40.3 nM
LATS1; compound concentrations:100 nM and 1000 nM (sheet 'Lestaurtinib' of Supplementary Table 1),run:Lestaurtinib_02367_R3,Plate:MR003
  potency estimated from few doses: 22.1 nM
LATS1; compound concentrations:100 nM and 1000 nM (sheet 'Lestaurtinib' of Supplementary Table 1),run:Lestaurtinib_02381_R1,Plate:MR004
  potency estimated from few doses: 27 nM
LATS1; compound concentrations:100 nM and 1000 nM (sheet 'Lestaurtinib' of Supplementary Table 1),run:Lestaurtinib_02407_R1,Plate:MR005
  potency estimated from few doses: 39.5 nM
LATS1; compound concentrations:100 nM and 1000 nM (sheet 'Lestaurtinib' of Supplementary Table 1),run:Lestaurtinib_02407_R2,Plate:MR005
  potency estimated from few doses: 27.7 nM
LATS1; compound concentrations:100 nM and 1000 nM (sheet 'Lestaurtinib' of Supplementary Table 1),run:Lestaurtinib_02422_R1,Plate:MR006
  potency estimated from few doses: 34.2 nM
LATS1; compound concentrations:100 nM and 1000 nM (sheet 'Lestaurtinib' of Supplementary Table 1),run:Lestaurtinib_02422_R3,Plate:MR006
  potency estimated from few doses: 34.2 nM
LATS1; compound concentrations:100 nM and 1000 nM (sheet 'Lestaurtinib' of Supplementary Table 1),run:Lestaurtinib_02437_R1,Plate:MR007
  potency estimated from few doses: 35 nM
LATS1; compound concentrations:100 nM and 1000 nM (sheet 'Lestaurtinib' of Supplementary Table 1),run:Lestaurtinib_02437_R2,Plate:MR007
  potency estimated from few doses: 27 nM
LATS1; compound concentrations:100 nM and 1000 nM (sheet 'Lestaurtinib' of Supplementary Table 1),run:Lestaurtinib_02437_R3,Plate:MR007
  potency estimated from few doses: 0.206 nM
LATS1; compound concentrations:100 nM and 1000 nM (sheet 'Lestaurtinib' of Supplementary Table 1),run:Lestaurtinib_02438_R3,Plate:MR008
  potency estimated from few doses: 29 nM
LATS1; compound concentrations:100 nM and 1000 nM (sheet 'Lestaurtinib' of Supplementary Table 1),run:Lestaurtinib_02443_R2,Plate:MR009
  potency estimated from few doses: 30.6 nM
LATS1; compound concentrations:100 nM and 1000 nM (sheet 'Lestaurtinib' of Supplementary Table 1),run:Lestaurtinib_02443_R3,Plate:MR009
  potency estimated from few doses: 38.6 nM
LATS1; compound concentrations:100 nM and 1000 nM (sheet 'Lestaurtinib' of Supplementary Table 1),run:Lestaurtinib_02482_R1,Plate:MR011
  potency estimated from few doses: 38.1 nM
LATS1; compound concentrations:100 nM and 1000 nM (sheet 'Lestaurtinib' of Supplementary Table 1),run:Lestaurtinib_02482_R2,Plate:MR011
  potency estimated from few doses: 32.7 nM
LATS1; compound concentrations:100 nM and 1000 nM (sheet 'Lestaurtinib' of Supplementary Table 1),run:Lestaurtinib_02482_R3,Plate:MR011
  potency estimated from few doses: 46 nM
LATS1; compound concentrations:100 nM and 1000 nM (sheet 'Lestaurtinib' of Supplementary Table 1),run:Lestaurtinib_02572_R1,Plate:MR015
  potency estimated from few doses: 18 nM
LATS1; compound concentrations:100 nM and 1000 nM (sheet 'Lestaurtinib' of Supplementary Table 1),run:Lestaurtinib_02572_R2,Plate:MR015
  potency estimated from few doses: 23.5 nM
LATS1; compound concentrations:100 nM and 1000 nM (sheet 'Lestaurtinib' of Supplementary Table 1),run:Lestaurtinib_02572_R3,Plate:MR015
  potency estimated from few doses: 22.5 nM
LATS1; compound concentrations:100 nM and 1000 nM (sheet 'Lestaurtinib' of Supplementary Table 1),run:Lestaurtinib_02577_R1,Plate:MR016
  potency estimated from few doses: 36.6 nM
LATS1; compound concentrations:100 nM and 1000 nM (sheet 'Lestaurtinib' of Supplementary Table 1),run:Lestaurtinib_02577_R2,Plate:MR016
  potency estimated from few doses: 51.4 nM
LATS1; compound concentrations:100 nM and 1000 nM (sheet 'Lestaurtinib' of Supplementary Table 1),run:Lestaurtinib_02577_R3,Plate:MR016
  potency estimated from few doses: 63.8 nM
LATS1; compound concentrations:100 nM and 1000 nM (sheet 'Lestaurtinib' of Supplementary Table 1),run:Lestaurtinib_02584_R2,Plate:MR017
  potency estimated from few doses: 50.1 nM
LATS1; compound concentrations:100 nM and 1000 nM (sheet 'Lestaurtinib' of Supplementary Table 1),run:Lestaurtinib_02584_R3,Plate:MR017
  potency estimated from few doses: 45.2 nM
LATS1; compound concentrations:100 nM and 1000 nM (sheet 'Lestaurtinib' of Supplementary Table 1),run:Lestaurtinib_02601_R2,Plate:MR018
  potency estimated from few doses: 79.1 nM
LATS1; compound concentrations:100 nM and 1000 nM (sheet 'Lestaurtinib' of Supplementary Table 1),run:Lestaurtinib_02601_R3,Plate:MR018
  potency estimated from few doses: 55.9 nM
LATS1; compound concentrations:100 nM and 1000 nM (sheet 'Lestaurtinib' of Supplementary Table 1),run:Lestaurtinib_02606_R1,Plate:MR019
  potency estimated from few doses: 39.1 nM
LATS1; compound concentrations:100 nM and 1000 nM (sheet 'Lestaurtinib' of Supplementary Table 1),run:Lestaurtinib_02606_R2,Plate:MR019
  potency estimated from few doses: 35.8 nM
